Assay results from the supplement of paper PMC11732987, “Enantioselective OTUD7B fragment discovery through chemoproteomics screening and high-throughput optimisation” (Communications Chemistry, 2025).

Experiments:
Assay in all cases: log2 ratio of Biotin-Ahx-Ub-VS probe labelling (fragment/DMSO); higher = less target engagement (more negative = stronger competition), active = hit call of the paper (q ≤ 0.05, log2 ratio ≤ -1)
Conditions in all cases: compound concentration: 200 uM; treatment time: 3 h
USP42 = molecular target: T1, USP42 (UniProt Q9H9J4)
T1 sequence (whole entry): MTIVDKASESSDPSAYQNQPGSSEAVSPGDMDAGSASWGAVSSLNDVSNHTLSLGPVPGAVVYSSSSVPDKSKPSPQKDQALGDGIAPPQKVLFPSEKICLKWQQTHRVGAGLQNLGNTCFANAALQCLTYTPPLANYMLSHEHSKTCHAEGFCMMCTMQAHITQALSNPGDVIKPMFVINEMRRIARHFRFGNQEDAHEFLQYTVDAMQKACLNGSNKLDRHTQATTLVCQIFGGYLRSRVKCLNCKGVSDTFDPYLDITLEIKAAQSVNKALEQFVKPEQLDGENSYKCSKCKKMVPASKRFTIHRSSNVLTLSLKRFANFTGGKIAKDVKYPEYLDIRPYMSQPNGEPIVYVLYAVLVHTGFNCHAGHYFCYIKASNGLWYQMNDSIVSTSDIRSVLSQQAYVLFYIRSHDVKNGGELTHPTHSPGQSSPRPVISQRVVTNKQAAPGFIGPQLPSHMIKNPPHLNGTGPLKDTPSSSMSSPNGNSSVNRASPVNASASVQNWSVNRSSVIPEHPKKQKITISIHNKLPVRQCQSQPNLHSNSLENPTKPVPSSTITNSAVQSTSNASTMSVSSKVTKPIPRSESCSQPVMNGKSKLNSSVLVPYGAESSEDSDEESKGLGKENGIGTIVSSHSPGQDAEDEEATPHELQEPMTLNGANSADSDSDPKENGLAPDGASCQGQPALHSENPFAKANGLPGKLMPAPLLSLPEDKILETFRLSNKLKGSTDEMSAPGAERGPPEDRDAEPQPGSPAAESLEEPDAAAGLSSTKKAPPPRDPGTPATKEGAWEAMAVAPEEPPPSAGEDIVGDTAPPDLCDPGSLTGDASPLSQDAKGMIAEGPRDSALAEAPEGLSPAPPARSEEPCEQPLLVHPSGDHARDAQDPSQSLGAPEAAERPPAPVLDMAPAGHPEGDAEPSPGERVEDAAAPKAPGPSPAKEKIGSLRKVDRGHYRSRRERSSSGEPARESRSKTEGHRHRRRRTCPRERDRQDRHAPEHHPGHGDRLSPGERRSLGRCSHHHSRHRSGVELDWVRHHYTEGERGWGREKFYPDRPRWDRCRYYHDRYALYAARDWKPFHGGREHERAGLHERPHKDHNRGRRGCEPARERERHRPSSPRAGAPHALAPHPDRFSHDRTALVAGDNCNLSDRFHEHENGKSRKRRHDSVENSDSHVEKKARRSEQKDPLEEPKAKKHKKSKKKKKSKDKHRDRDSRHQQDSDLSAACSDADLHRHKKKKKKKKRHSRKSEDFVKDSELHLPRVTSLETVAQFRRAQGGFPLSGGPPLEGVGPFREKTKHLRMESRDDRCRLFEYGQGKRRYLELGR
In short: (§1)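 In triplicate, 495 µg of HEK293T lysate per sample was incubated with fragment at 200 µM or vehicle for 3 h. Biotin-Ahx-Ub-VS was then added to 0.5 µM final for 1 h, and labelled DUBs were captured with NeutrAvidin, digested with LysC and trypsin, and measured by diaPASEF LC-MS/MS. Data are average log2 fragment/vehicle ratios by unpaired t-test from global-median-normalised Spectronaut label-free quantities, restricted to proteins with ≥2 unique peptides.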

USP46 = USP46 (UniProt P62068)
In short: as §1

USP47 = molecular target: T2, USP47 (UniProt Q96K76)
T2 sequence (whole entry): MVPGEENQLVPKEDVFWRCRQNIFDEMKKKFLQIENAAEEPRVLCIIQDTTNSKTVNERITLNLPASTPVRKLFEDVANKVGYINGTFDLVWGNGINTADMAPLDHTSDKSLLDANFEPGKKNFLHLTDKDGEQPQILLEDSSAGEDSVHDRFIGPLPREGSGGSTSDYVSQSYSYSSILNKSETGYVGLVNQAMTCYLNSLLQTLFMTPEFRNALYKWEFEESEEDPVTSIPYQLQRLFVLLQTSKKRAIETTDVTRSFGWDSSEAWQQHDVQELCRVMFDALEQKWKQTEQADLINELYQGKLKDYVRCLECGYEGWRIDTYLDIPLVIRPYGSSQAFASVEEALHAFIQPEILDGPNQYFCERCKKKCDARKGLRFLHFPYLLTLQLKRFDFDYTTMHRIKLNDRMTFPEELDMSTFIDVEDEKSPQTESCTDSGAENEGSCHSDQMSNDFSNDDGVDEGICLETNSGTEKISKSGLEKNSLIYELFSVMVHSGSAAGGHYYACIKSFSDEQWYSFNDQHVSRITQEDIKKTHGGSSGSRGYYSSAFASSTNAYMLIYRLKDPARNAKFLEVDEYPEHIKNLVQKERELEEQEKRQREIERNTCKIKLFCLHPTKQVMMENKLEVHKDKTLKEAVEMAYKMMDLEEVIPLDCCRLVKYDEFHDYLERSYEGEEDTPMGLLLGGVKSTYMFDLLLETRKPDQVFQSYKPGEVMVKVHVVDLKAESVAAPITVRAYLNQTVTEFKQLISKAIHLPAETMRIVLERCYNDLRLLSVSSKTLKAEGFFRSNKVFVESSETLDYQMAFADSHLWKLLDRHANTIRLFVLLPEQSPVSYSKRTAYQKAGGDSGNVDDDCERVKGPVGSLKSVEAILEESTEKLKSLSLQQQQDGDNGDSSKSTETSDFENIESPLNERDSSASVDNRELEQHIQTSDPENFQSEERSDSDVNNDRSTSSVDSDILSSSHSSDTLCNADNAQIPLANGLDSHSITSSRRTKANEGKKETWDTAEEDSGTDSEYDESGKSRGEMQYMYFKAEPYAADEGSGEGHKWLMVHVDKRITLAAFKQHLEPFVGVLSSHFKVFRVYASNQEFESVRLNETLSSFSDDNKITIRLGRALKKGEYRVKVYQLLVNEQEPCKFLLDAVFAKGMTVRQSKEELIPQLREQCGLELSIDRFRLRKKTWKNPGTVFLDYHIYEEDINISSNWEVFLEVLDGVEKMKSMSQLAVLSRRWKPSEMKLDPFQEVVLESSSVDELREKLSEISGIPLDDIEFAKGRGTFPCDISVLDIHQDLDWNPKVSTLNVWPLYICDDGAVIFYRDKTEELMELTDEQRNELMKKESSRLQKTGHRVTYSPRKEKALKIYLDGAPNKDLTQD
In short: as §1

USP48 = molecular target: T3, USP48 (UniProt Q86UV5)
T3 sequence (whole entry): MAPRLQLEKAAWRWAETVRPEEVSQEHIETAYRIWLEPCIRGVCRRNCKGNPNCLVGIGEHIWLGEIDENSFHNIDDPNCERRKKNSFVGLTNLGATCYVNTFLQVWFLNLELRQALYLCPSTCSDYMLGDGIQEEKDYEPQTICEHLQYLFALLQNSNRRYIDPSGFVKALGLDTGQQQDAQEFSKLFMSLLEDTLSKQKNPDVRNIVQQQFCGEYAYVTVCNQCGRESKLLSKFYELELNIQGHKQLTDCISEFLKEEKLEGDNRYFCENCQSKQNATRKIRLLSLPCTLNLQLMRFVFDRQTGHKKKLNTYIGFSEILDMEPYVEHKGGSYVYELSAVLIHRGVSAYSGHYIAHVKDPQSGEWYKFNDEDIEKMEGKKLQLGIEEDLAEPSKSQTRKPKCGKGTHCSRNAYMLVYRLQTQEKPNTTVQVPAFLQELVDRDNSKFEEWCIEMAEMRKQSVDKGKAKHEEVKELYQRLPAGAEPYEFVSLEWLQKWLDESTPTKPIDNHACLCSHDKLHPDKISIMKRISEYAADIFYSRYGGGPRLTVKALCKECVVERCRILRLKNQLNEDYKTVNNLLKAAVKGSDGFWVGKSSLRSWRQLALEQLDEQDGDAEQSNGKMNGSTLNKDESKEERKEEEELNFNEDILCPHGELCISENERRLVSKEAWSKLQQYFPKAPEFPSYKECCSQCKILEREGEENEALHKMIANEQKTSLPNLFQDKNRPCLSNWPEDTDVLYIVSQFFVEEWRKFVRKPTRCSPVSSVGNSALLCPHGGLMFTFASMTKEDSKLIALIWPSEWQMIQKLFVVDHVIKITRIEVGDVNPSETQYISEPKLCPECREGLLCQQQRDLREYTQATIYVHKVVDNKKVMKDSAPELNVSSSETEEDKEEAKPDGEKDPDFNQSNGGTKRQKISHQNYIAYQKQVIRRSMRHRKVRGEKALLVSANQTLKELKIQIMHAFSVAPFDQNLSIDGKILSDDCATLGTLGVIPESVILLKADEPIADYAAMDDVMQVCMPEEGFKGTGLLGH
In short: as §1

USP5 = molecular target: T4, USP5 (UniProt P45974)
T4 sequence (whole entry): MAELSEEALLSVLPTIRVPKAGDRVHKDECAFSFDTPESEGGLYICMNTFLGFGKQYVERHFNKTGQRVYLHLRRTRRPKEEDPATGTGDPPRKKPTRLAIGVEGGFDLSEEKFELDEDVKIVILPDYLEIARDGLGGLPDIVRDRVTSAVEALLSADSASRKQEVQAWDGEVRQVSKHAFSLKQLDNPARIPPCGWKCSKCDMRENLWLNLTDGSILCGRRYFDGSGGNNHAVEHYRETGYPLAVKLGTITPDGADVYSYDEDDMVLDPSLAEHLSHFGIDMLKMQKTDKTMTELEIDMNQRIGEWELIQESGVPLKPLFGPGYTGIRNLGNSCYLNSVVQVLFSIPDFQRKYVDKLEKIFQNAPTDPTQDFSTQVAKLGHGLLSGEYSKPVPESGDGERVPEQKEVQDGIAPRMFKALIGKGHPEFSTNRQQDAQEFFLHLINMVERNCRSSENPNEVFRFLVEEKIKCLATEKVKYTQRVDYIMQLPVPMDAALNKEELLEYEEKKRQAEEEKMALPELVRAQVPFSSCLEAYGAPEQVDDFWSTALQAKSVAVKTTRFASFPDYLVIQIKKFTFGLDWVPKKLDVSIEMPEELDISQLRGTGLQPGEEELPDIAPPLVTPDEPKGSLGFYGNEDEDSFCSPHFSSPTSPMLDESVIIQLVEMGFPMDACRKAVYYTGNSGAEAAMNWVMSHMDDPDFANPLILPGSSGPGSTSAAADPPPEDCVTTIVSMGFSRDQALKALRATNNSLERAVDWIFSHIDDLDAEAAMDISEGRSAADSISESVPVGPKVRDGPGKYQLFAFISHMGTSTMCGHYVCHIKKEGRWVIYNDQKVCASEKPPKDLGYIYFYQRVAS
In short: as §1

USP54 = USP54 (UniProt Q70EL1)
In short: as §1

USP7 = USP7 (UniProt Q93009)
In short: as §1

USP8 = molecular target: T5, USP8 (UniProt P40818)
T5 sequence (whole entry): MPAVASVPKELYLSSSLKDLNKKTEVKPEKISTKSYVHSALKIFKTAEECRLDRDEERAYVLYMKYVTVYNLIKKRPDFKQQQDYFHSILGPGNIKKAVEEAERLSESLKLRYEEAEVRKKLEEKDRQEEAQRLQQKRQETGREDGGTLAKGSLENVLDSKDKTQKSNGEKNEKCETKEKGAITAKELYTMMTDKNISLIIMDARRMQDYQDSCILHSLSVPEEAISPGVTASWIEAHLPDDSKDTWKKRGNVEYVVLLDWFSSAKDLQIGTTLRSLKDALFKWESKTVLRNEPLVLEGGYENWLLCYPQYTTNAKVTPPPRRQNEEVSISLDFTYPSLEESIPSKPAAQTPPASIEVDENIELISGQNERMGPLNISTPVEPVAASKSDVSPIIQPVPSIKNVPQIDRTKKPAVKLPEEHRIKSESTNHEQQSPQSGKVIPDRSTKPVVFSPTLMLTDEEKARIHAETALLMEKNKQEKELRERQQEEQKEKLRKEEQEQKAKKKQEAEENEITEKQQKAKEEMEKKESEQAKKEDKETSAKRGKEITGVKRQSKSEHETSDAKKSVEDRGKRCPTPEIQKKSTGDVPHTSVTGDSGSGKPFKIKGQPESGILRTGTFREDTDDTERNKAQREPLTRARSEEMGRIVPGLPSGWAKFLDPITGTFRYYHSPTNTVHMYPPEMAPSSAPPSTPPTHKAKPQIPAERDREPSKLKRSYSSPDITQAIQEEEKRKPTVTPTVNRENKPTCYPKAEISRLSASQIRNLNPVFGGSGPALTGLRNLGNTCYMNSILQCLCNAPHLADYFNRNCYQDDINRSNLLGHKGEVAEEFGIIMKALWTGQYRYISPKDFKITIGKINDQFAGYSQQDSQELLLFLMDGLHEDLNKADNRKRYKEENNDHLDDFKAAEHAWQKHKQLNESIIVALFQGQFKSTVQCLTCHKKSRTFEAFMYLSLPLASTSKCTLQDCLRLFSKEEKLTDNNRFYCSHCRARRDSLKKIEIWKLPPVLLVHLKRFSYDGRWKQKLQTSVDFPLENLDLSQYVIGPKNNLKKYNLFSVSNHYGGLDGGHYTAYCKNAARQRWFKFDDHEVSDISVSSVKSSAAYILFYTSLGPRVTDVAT
In short: as §1

Measured: log2 ratio of Biotin-Ahx-Ub-VS probe labelling

Chain of USP46 (P62068 whole entry): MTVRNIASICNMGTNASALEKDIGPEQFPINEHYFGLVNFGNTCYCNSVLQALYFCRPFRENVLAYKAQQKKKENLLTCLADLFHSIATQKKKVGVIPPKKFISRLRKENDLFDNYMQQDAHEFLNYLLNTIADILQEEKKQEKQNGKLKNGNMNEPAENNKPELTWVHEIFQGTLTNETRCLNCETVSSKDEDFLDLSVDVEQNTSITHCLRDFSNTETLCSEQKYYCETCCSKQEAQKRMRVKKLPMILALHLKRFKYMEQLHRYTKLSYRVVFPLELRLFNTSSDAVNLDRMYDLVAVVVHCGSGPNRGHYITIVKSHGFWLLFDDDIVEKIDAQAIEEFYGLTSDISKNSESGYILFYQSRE
Chain of USP7 (Q93009 whole entry, looked up): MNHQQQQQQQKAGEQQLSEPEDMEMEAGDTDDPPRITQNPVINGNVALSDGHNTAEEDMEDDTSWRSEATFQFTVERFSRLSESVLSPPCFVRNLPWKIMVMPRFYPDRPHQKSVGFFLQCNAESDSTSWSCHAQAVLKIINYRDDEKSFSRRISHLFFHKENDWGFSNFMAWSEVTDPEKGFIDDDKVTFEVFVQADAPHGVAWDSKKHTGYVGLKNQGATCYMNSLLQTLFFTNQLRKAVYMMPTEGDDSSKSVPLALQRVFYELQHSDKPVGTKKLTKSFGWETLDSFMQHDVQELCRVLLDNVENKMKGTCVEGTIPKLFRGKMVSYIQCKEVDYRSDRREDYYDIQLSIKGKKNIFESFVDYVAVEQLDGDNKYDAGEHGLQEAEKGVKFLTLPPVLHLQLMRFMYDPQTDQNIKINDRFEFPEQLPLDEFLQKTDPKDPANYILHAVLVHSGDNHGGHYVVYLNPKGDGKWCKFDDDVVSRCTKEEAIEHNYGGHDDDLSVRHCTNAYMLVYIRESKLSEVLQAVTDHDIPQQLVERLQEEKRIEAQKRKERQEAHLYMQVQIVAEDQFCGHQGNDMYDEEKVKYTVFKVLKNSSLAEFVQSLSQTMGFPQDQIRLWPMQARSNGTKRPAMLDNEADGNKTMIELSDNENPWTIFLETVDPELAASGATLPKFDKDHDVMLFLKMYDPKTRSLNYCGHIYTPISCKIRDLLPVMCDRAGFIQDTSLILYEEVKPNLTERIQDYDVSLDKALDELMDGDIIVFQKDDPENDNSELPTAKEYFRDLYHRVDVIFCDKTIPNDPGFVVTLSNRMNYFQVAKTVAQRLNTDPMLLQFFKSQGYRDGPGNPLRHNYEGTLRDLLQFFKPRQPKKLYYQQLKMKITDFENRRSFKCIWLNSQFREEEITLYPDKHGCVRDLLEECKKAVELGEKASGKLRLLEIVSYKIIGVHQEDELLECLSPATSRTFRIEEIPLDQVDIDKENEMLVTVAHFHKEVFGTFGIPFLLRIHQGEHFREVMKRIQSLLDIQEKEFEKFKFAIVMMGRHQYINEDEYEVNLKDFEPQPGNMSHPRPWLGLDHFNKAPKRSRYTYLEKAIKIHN
Chain of USP54 (Q70EL1 whole entry): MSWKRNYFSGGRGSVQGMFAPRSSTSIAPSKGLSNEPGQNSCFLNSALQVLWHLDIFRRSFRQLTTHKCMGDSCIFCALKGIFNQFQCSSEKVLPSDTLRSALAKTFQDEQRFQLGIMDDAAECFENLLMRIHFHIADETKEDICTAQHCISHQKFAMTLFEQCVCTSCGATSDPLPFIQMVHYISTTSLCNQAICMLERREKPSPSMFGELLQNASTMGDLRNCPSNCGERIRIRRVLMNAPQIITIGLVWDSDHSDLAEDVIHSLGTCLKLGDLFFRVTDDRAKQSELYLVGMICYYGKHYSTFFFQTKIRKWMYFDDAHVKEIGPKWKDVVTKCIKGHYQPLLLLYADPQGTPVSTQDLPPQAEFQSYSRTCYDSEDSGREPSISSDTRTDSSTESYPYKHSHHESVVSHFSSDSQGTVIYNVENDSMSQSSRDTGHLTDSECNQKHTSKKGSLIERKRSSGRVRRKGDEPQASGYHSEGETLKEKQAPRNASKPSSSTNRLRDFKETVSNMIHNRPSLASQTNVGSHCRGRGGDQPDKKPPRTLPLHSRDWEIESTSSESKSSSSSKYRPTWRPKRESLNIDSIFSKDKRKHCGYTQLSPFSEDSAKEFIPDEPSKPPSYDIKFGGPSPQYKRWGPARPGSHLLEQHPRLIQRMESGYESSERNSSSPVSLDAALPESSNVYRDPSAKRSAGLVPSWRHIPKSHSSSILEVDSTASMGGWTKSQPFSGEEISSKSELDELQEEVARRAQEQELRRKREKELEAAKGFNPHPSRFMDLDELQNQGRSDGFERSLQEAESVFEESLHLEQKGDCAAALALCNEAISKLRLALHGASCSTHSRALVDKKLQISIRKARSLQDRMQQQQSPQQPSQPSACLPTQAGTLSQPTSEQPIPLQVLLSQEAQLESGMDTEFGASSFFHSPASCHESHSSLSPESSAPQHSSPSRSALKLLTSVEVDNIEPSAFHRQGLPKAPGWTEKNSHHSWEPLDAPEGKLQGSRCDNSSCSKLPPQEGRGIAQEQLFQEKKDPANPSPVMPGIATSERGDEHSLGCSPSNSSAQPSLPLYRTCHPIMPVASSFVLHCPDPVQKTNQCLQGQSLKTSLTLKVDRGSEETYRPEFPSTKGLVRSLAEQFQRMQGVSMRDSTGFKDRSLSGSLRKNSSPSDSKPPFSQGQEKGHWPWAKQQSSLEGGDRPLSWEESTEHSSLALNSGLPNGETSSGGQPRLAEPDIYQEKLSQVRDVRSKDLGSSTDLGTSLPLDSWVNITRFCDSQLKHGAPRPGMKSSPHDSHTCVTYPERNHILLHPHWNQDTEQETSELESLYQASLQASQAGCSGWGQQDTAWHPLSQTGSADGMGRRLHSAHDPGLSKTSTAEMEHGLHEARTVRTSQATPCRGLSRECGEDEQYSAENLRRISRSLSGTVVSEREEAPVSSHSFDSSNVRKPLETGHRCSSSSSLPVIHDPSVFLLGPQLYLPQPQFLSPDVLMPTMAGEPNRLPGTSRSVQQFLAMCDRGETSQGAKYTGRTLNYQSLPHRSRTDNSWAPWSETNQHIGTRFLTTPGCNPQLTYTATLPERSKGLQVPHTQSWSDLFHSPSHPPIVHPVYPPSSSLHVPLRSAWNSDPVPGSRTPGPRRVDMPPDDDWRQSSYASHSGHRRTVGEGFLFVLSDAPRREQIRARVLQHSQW

CCN(C(=O)CCl)C1CCS(=O)(=O)C1 (stereo not drawn)
inactive: USP42 0.372 | USP46 -0.128 | USP47 0.027 | USP48 -0.155 | USP5 0.158 | USP54 -0.012 | USP7 -0.288 | USP8 0.0171
